# DT40 TDP1 CPT: growth inhibition of DT40 Tdp1-/-;hTDP1 cells with camptothecin (screen for TDP1 inhibitors); chicken DT40 Tdp1-/-;hTDP1 cells + 20 nM CPT, ATP luminescence, 48 h; Potency, µM (doses to about 46.2 µM), for the others: at the highest dose activity change, negative = growth inhibition, hits mostly inhibitors; 420,000 compounds, 12% hits; AID 686979; note: nearly all actives have a fitted effect of over 55% in size
#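 Chicken DT40 Tdp1-/- cells complemented with human TDP1, 400 cells/well, exposed to compounds plus 20 nM camptothecin for at least 48 h at 37 C; viability read as ATP content by CellTiter-Glo luminescence.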
# KAT2A inh: blocks human GCN5L2 histone acetyltransferase; Q92830; GCN5L2 HAT assay, ThioGlo1 CoA-SH fluorescence; Potency, µM (doses to about 58.9 µM), for inactives: at the top dose activity change, negative = inhibition, hits mostly inhibitors; 390,000 compounds, 0.21% hits; AID 504327
# Target sequence (Q92830 whole entry, looked up): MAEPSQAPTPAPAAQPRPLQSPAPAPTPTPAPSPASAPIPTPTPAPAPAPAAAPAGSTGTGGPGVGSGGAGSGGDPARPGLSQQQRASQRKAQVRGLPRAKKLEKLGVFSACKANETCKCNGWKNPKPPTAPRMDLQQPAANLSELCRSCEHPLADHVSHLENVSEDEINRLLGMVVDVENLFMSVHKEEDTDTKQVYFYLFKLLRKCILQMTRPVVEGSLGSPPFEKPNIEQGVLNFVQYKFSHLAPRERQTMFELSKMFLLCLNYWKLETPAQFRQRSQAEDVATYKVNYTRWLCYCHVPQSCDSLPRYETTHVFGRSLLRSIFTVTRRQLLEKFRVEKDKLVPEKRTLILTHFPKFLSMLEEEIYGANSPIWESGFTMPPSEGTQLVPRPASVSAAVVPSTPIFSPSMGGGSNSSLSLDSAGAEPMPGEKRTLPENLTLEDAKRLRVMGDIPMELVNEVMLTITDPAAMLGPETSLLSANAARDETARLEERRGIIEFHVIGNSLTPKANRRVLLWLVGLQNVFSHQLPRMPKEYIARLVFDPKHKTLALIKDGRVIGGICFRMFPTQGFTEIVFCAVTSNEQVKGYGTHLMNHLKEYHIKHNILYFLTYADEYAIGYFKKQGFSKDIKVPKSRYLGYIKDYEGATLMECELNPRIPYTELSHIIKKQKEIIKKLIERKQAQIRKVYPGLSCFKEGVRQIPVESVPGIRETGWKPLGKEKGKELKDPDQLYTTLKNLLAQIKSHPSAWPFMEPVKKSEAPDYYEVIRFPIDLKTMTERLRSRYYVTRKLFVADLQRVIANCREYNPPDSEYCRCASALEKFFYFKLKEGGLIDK
#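 Titration-based screen in which CoA formation is detected via maleimide probe ThioGlo1 (50uM) turning fluorescent on thiol reaction; substrates H3(1-25) 75uM and acetyl-CoA 70uM, GCN5L2 20nM, 20 min incubation at room temperature.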
# TDP1 inh: blocks human tyrosyl-DNA phosphodiesterase 1 | Potency, µM (titrated, usually from 130 µM), inactives show at the top dose activity change, negative = inhibition, most hits filed as inhibitors | Q9NUW8 | recombinant TDP1, AlphaScreen DNA substrate cleavage | 350,000 compounds, 0.28% hits; note: nearly all actives have a fitted effect of over 40% in size
#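 Recombinant E. coli-expressed Tdp1 (1 nM) preincubated with compound 15 min at RT, then 5'-biotin/3'-phosphotyrosine-FITC DNA substrate (15 nM) added for 5 min. AlphaScreen beads (10 ug/ml) added, 10 min RT; tyrosine-FITC cleavage read as signal loss.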
# TDP1 cell noCPT: qHTS for Inhibitors of human tyrosyl-DNA phosphodiesterase 1 (TDP1): qHTS in cells in absence of CPT; Potency, µM (series often up to 46.2 µM), without a hit: at the highest dose activity change, negative = growth inhibition, actives largely listed as inhibitors; 420,000 compounds, 15% hits; DT40 Tdp1-/- hTDP1 cells, no CPT, ATP luminescence, 48 h; note: nearly all actives have a fitted effect of over 55% in size
#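 DT40 Tdp1-/-;hTDP1 cells, no CPT (DMSO vehicle only), 400 cells/well; compounds pin-transferred; ≥48 hr, 37 °C; CellTiter-Glo 30 min RT dark, luminescence read.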
# PLK1 PBD block: inhibitors of human PLK1 polo-box domain binding; AID 720504; Potency, µM, for inactives: max response, negative = inhibition, most hits filed as inhibitors; P53350; Plk1 PBD binding of FITC phosphopeptide, fluorescence polarization; 360,000 compounds, 2.8% hits; note: series mostly up to about 57 µM; nearly all actives have a fitted effect of over 65% in size
# VDR inhibitor: blocks the human vitamin D receptor; P11473; VDR-SRC2-3 peptide fluorescence polarization, 2 h; Potency, µM, for inactives: max response, negative = inhibition, most hits filed as inhibitors; 400,000 compounds, 0.93% hits; AID 504847
#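 FP read-out; VDR + SRC2-3 coactivator peptide; 23 nl compound by pintool; 2 h RT incubation; reagents held at 4 deg C, protected from light.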
# * marks the source's active call; other numbers are inactive results; ? = inconclusive; / = no result shown; [ ] = another dose, or the depositor's remark. An excerpt weighted towards active compounds, which were near 18% of everything screened. Calls come from the whole dose curve; as a rule, active = well fitted curve in the direction sought with a large enough effect; inconclusive = small, poorly fitted or top-dose-only effect, or another doubt; inactive = no such curve, though single readings can be large; an effect the other way counts as inactive or inconclusive. % is set by controls: 0 for no effect and ±100 for the full control effect; potency is the fitted concentration of half-maximal effect.
SMILES,DT40 TDP1 CPT,KAT2A inh,TDP1 inh,TDP1 cell noCPT,PLK1 PBD block,VDR inhibitor
CN(Cc1ccc(OC(F)F)cc1)C(=O)c1cccc(S(=O)(=O)N2CCN(Cc3ccccc3)CC2)c1,9.2µM*,/,/,8.2µM*,0%,-6%
OCC1(CCOc2ccccc2)CCN(CC2=Cc3cc(Cl)ccc3OC2)CC1,18µM*,1%,8%,21µM*,-14%,-1%
COc1ccc(CCC(=O)NO)cc1,11µM*,/,/,16µM*,/,/
Cc1nc(N2CCCC2)c2c(C(=O)Nc3cccc(Cl)c3)c(C)oc2n1,-23%,3%,2%,-23%,/,-9%
Cc1ccc(C2=NN(C(=O)CN3CCN(C4CCS(=O)(=O)C4)CC3)C(c3ccco3)C2)cc1 (stereo not given),?,-20%,1%[56.1 µM],?,-6%,-5%
CCOC(=O)C1CCN(C(=O)C2CCCN(S(=O)(=O)c3ccc(OCC)c(Cl)c3)C2)CC1 (stereo not given),6.5µM*,-5%,-11%,5.8µM*,-2%,0%
O=C(NCC1CCCO1)C(c1cccs1)N(Cc1ccccc1)C(=O)c1ccc(-c2ccccc2)[nH]1 (stereo not given),?,-23%,0%,21µM*,7%,-5%
CNc1c2cccc(C)c2nc2c(C(=O)NCCN(C)C)cccc12,0.18µM*,/,/,0.18µM*,17µM*,32%
CN(C)CCN1CCN(C2CN(C3CCCC3)S(=O)(=O)C2)CC1 (stereo not given),-13%,/,/,2%,3%,/
O=c1c2ccccc2nnn1-c1ccccc1[N+](=O)[O-],-8%,/,/,-29%,5%,/
O=C(c1ccc(Br)o1)N1CCN(C23CC4CC(CC(C4)C2)C3)CC1,?,/,/,?,-13%,-4%
Cc1cc(C)n(-c2nc(Nc3ccccc3)nc(-n3nc(C)cc3C)n2)n1,5%,-16%,45µM*,2%,-7%,2%
COc1cccc(CNC(=O)CCCCCNC(=O)N2CCn3c2nc2ccccc23)c1,16µM*,-8%,2%,-28%,1%,18%
CCc1ccc(/C=C(\Cl)c2nc3cc(Cl)ccc3c(=O)[nH]2)cc1,?,-1%,0%,?,-5%,-13%
COc1ccc(C2CC(=O)C=C(NCCC(C)C)C2)cc1 (stereo not given),?,-1%,2%,15µM*,-2%,6%
CCN(C(=O)c1nn(-c2ccc(OC)cc2)c(=O)c2c1c1ccccc1n2C)c1ccc(OC)cc1,-2%,-8%,0%,-25%,-3%,-12%
COc1ccc(CNC(=O)CCNC(=O)N2CCn3c2nc2ccccc23)cc1,?,-5%,2%,3%,24µM*,-20%
CCc1ccccc1S(=O)(=O)Cc1ccc(C(=O)NC(C)C)o1,?,/,/,-26%,-23%,-4%
CCc1ccc(NC(=O)Cn2cc(S(=O)(=O)N3CCCC3)c(S(=O)(=O)N3CCCC3)c2)cc1,-2%,34%,2%,-2%,/,6%
NC1=NC[C@@H](CC2CCCCC2)N1CCc1cc(C(F)(F)F)cc(C(F)(F)F)c1,3.3µM*,1%,2%,3.7µM*,-8%,-20%
Cc1ccc(C)c(CN2C(=O)c3ccccc3S(=O)(=O)c3ccc(C(=O)N4CCN(c5ccccc5F)CC4)cc32)c1,-3%,-2%,1%,-17%,/,-17%
CCOC(=O)Cn1c(=O)c2c(nc(Br)n2Cc2ccccc2)n(C)c1=O,/,-1%,2%,/,/,/
CCOC(=O)c1c(C)[nH]c(C(=O)/C(C#N)=C/c2ccc(OCC)cc2)c1C,-9%,-4%,5%,-28%,-23%,-26%
CC1(C(=O)Nc2cccc(NS(C)(=O)=O)c2)Cc2c(-c3cccc(C(N)=O)c3)ccnc2O1 (stereo not given),2%,/,/,-2%,-1%,/
COc1ccc(C(=O)Nc2ccc3oc(-c4cc(Cl)ccc4Cl)nc3c2)cc1Br,-3%,-2%,-7%[12.3 µM],6%,/,4%
SMILES,DT40 TDP1 CPT,KAT2A inh,TDP1 inh,TDP1 cell noCPT,PLK1 PBD block,VDR inhibitor
COc1cccc(CN2CCN(CC(=O)Nc3ccccc3Cl)CC2)c1,?,0%,5%,16µM*,-19%,1%
O=C(O)CSc1c(-c2cccs2)[nH]c2ccccc12,?,-1%,5%,?,27µM*,?
OCC(CO)(CO)N=Cc1cc(Br)ccc1O,-8%,-1%,1%,0%,-15%,-2%
CCn1c2ccccc2c2cc(CN3CCN(Cc4ccccc4C)CC3)ccc21,16µM*,-2%,-5%[12.3 µM],?,/,-15%
Cc1cccc(Cn2c(O)c(N=NC(=S)Nc3ccccc3F)c3ccccc32)c1,7.3µM*,-11%,11%,7.3µM*,-4%,-19%
CN(C(=O)c1cccc(NC(=O)Cc2ccc(NC(=O)C3CCN(C(=O)C4CC4)CC3)cc2)c1)C1CCC1,-6%,/,/,-23%,-2%,-7%
O=[N+]([O-])c1cccc(N=Nc2ccc(O)cc2O)c1,3.3µM*,/,/,5.2µM*,-7%,-2%
CCOC(=O)c1sc(=S)n(C)c1NC(=O)c1ccccc1,?,-5%,-5%,21µM*,7.5µM*,79µM*
CCOC(=O)C(C)Oc1cccc2c(=O)n(CC(=O)Nc3ccc(OC)cc3)ccc12 (stereo not given),-14%,/,/,-22%,-7%,/
Cc1ccccc1CS(=O)(=O)Cc1ccc(C(=O)NCCc2ccccc2)o1,?,-5%,1%,?,30µM*,-17%
CCCNC(=O)C1CC(c2ccc(C(F)(F)F)cc2)=NO1 (stereo not given),12µM*,32%,0%,12µM*,-1%,-15%
CN(CCc1ccccn1)C(=O)CCC1CCCN(C(=O)NC2CCCCC2)C1 (stereo not given),9%,0%,/,-3%,-8%,-11%
Cc1nnc(NC(=O)CSc2nnc3c(n2)[nH]c2ccccc23)s1,-6%,-11%,1%[2.28 µM],-22%,/,-12%
Cc1cc(C)nc(N/N=C/c2ccc(N3CCOCC3)cc2)n1,?,-6%,4%,-16%,-7%,3%
COCc1cccc(-c2csc(C(O)c3ccc(F)c(OC)c3)n2)c1 (stereo not given),8.2µM*,/,/,21µM*,-1%,/
CCS(=O)(=O)Nc1cc(-c2nc3cccnc3s2)ccc1C,?,-3%,5%,26µM*,-9%,-4%
O=C(O)C[CH2][Ge](=[O])[O][Ge](=[O])[CH2]CC(=O)O,/,-6%,6%,/,/,18%
O=c1cc(-c2ccccc2)c2cc(Cl)c3c(c2o1)CN(Cc1ccccc1)CO3,?,-8%,5%,?,/,-10%

# Screens deposited in PubChem by National Center for Advancing Translational Sciences (NCATS).
